About 83,000 compounds went through this panel and 20% of them were active in at least one assay; those are over-represented in the sample as a whole.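 Plates (96-well) were seeded with cells, treated with compound at one concentration, and incubated for 48 hours before percent growth was determined.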 Values without a mark were called inactive. The source made the active and inactive calls. The calls were made as follows: active = growth percent below 10; inactive = the rest.
What follows are molecules tested on SN12C renal (assay: NCI-60 one-dose screen, 48 h (100 = growth as untreated, 0 = no growth, -100 = all killed)). Conditions: 10 µM unless noted.

SMILES | growth
CN1CCN(CCCNC(=O)c2c3c(n4ccccc24)C(=O)c2ncccc2C3=O)CC1 | -48.5% (active)
CN1CCN(CC(=O)N(C)c2ccc(N=C(c3ccccc3)c3c(O)[nH]c4ccc([N+](=O)[O-])cc34)cc2)CC1 | 56.8%
CCCCCCCCNc1ncnc2c1ncn2Cc1nnc2c3ccccc3c(Cl)nn12 | 29.7%
CC/C(=C(/c1ccc(Cl)cc1)c1ccc(OCCCN(C)C)cc1)c1ccc(OC)cc1 | 83.3%
CCN(CC)CCCNC(=O)c1c2c(n3ccccc13)C(=O)c1ncccc1C2=O | -56% (active)
CCCn1cnc2c(c1=N)C(c1ccc(Cl)cc1)c1sc3c(F)cccc3c1O2 (stereo not given) | 69.3%
Cc1ccc(C23CCC(=O)N2CCc2cncn23)cc1 (stereo not given) | 99%
O=C(COc1ccc(/C=C2\Oc3ccccc3C2=O)cc1)Nc1nccs1 | 90.3%
Cc1c(C(=O)C(SC(=S)N2CCOCC2)SC(=S)N2CCOCC2)nnn1-c1ccc([N+](=O)[O-])cc1 | 96.4%
O=[N+]([O-])c1ccc(Oc2cccc3c(Oc4ccc([N+](=O)[O-])cc4[N+](=O)[O-])cccc23)c([N+](=O)[O-])c1 | 74.8%
CN(C)CCOc1ccc(/C(=C(/CCCCCCCCCC[P+](c2ccccc2)(c2ccccc2)c2ccccc2)c2ccccc2)c2ccccc2)cc1 | -86.2% (active)
CC1(C)CC[C@]2(CO)CC[C@]3(C)C(=CC[C@@H]4[C@@]5(C)CCNCC(C)(C)[C@@H]5CC[C@]43C)[C@@H]2C1 | 80.5%
O=c1oc2ccccc2cc1-c1nn(-c2ccccc2)cc1/C=N/Nc1nc(-c2ccccc2)c(N=Nc2ccccc2)s1 | 103%
COc1cc(/C=C2\CN(S(=O)(=O)c3ccc(C)cc3)C/C(=C\c3cc(CN4CCCC4)c(O)c(OC)c3)C2=O)cc(CN2CCCC2)c1O | -56.1% (active)
Nc1ccc(Cl)c2c(=O)c3ccccc3[nH]c12 | 89.2%
COC(=O)c1sc(-c2ccc(C)cc2)cc1O | 101%
CCOC(=O)CSc1nc2sc3c(c2c(=O)n1-c1ccccc1)CCCCC3 | 95.1%
O=C1NCCS(=O)(=O)/C1=C\C=C\c1cccc(C(F)(F)F)c1 | 24.3%
COc1cc(/C=C2\C(=O)N(CCOc3cc(O)c4c(=O)cc(-c5ccccc5)oc4c3)c3ccccc32)cc(OC)c1O | 65.9%
CNC1=C([N+](=O)[O-])C(c2ccc(OC)cc2)C(C#N)=C(c2ccc[nH]2)O1 (stereo not given) | 97.1%

SMILES | growth
COc1cccc2cc(N(C)c3ncnc4ccccc34)ccc12 | 20.9%
Cc1[nH]c(C(=O)Nc2ccc(C(N)=O)cc2OC(C)C)c(Cl)c1Cl | 99.9%
Nc1nc(N)c2c(n1)NC(c1cccc(Nc3ccnc4cc(C(F)(F)F)ccc34)c1)CC(c1ccc(Cl)cc1)=N2 (stereo not given) | 63.9%
COC1=C(OC)C(=O)C(CCCCCCCCCCO)=C(C)C1=O | 57.6%
O=C1c2c(c3c4cccnc4[nH]c3c3ccc4ccccc4c23)C(=O)N1O | 26.5%
CCN1CCN(C(=O)[C@]23CC[C@@H](C)[C@H](C)[C@@H]2C2=CC[C@@H]4[C@@]5(C)C/C(=C/c6ccncc6)C(=O)C(C)(C)[C@@H]5CC[C@@]4(C)[C@]2(C)CC3)CC1 | 28.1%
C=CC(=O)Nc1ccc2ncnc(Nc3cccc(NS(=O)(=O)CCC)c3Cl)c2c1 | 22.9%
COc1ccccc1/C=C/C1=C(C)CCC(c2ccccc2OC)C1C (stereo not given) | 28%
CN(C)CCOc1nc2c3cc([N+](=O)[O-])ccc3nn2c2ccccc12 | 14%
COc1ccc(-c2nc(SCCC(C)C)nc(N/N=C(/C)c3ccc(N)cc3)c2C#N)cc1 | 75.1%
O=C(c1ccccc1)[C@@H](c1ccccc1)[C@]1(O)C(=O)Nc2ccccc21 | 82.3%
CCOC(=O)C1=C(c2ccccc2)N=C2SC=C(c3cccc([N+](=O)[O-])c3)N2C1c1ccc(O)cc1 (stereo not given) | 96%
Cn1nc(-c2ccc(Cl)cc2)nc2c(=O)n(C)c(=O)nc1-2 | -72.5% (active)
COC1CC(O)C2=C(CC3C(/C(C)=C\CC=C(C)C)CCC3(C)O2)C1=O (stereo not given) | 107%
COc1cc(C(=O)/C=C/c2c(-c3cccs3)nc3sc(C)cn23)cc(OC)c1OC | 29%
CSc1nc(N)c2c(n1)NC(c1ccccc1)C1CCc3ccccc3C1=N2 (stereo not given) | 65.7%
COC(=O)c1c(C)nc(C)c2c1C(=O)C(Br)=C(NCCCCO)C2=O | 61.7%
COc1ccc(S(=O)(=O)Oc2ccc(-c3sc4cc(OS(=O)(=O)c5ccc(OC)cc5)ccc4c3C(=O)c3ccc(OCCN4CCCCC4)cc3)cc2)cc1 | 99.9%
C=C(c1ccc(C(=O)O)c(F)c1)c1cc2c(cc1C)C(C)(C)C=CC2(C)C | 83.1%
COc1cc(C2=Nc3c(N)nc(N)nc3NC(c3cccc(Nc4ccnc5cc(C(F)(F)F)ccc45)c3)C2)cc(OC)c1OC (stereo not given) | 73%
